PubChem BioAssay AID1159580 (chemical genetic matrix, 2015)
Screen size: about 5,500 compounds; about 2,000 (36%) were called active. Roughly 18% stayed inconclusive and do not appear here. Cut-off read from the data, not from the text of the source: active = normalized growth mostly below about 0.91 (no sharp cut-off); inconclusive = no clear call, values can overlap the other calls; inactive = mostly above about 0.92. The list shows a part of the results.

Assay: chemical genetic growth profiling, strain panel (AID 1159580);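 note: tested at 20 µM; growth read once vehicle control cultures reached saturation at 30 °C; 1 = growth at the plate median or of vehicle wells; lower values mean less growth of the strain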
Conditions: growth OD

Measured: normalized growth

NCCCN
inactive: S. cerevisiae deletion strains, locus YJR066W, strain TOR1, stronger effect = lower value 0.933 | S. cerevisiae deletion strains, locus YKL009W, strain mrt4, stronger effect = lower value 1.02 | S. cerevisiae deletion strains, locus YKL068W, stronger effect = lower value 0.985 | S. cerevisiae deletion strains, locus YKL085W, strain MDH1 (second series), stronger effect = lower value 0.984 | S. cerevisiae deletion strains, locus YKL085W, strain MDH1, stronger effect = lower value 0.984 | S. cerevisiae deletion strains, locus YKL160W, strain elf1, stronger effect = lower value 1.02 | S. cerevisiae deletion strains, locus YKL190W, strain CNB1, stronger effect = lower value 0.999 | S. cerevisiae deletion strains, locus YKR001C, strain vps1, stronger effect = lower value 1.01 | S. cerevisiae deletion strains, locus YKR026C, strain gcn3, stronger effect = lower value 0.986 | S. cerevisiae deletion strains, locus YKR091W, strain srl3, stronger effect = lower value 0.998 | S. cerevisiae deletion strains, locus YLL001W, strain dnm1, stronger effect = lower value 1 | S. cerevisiae deletion strains, locus YLL026W, stronger effect = lower value 0.988 | S. cerevisiae deletion strains, locus YLL041C, strain sdh2, stronger effect = lower value 0.987 | S. cerevisiae deletion strains, locus YLR027C, strain aat2, stronger effect = lower value 1 | S. cerevisiae deletion strains, locus YLR039C, strain RIC1, stronger effect = lower value 1.09 | S. cerevisiae deletion strains, locus YLR058C, strain SHM2, stronger effect = lower value 1 | S. cerevisiae deletion strains, locus YLR102C, strain apc9, stronger effect = lower value 0.988 | S. cerevisiae deletion strains, locus YLR113W, strain HOG1, stronger effect = lower value 1.05 | S. cerevisiae deletion strains, locus YLR221C, strain rsa3, stronger effect = lower value 0.959 | S. cerevisiae deletion strains, locus YLR258W, strain gsy2, stronger effect = lower value 0.992 | S. cerevisiae deletion strains, locus YLR262C, strain YPT6 (second series), stronger effect = lower value 1.02 | S. cerevisiae deletion strains, locus YLR262C, strain YPT6, stronger effect = lower value 1.14 | S. cerevisiae deletion strains, locus YLR268W, strain sec22, stronger effect = lower value 0.979 | S. cerevisiae deletion strains, locus YLR320W, strain mms22, stronger effect = lower value 0.983 | S. cerevisiae deletion strains, locus YLR330W, strain CHS5, stronger effect = lower value 0.993 | S. cerevisiae deletion strains, locus YLR342W, strain FKS1 (second series), stronger effect = lower value 1.02 | S. cerevisiae deletion strains, locus YLR342W, strain FKS1, stronger effect = lower value 0.994 | S. cerevisiae deletion strains, locus YLR357W, strain rsc2, stronger effect = lower value 0.978 | S. cerevisiae deletion strains, locus YLR370C, strain arc18, stronger effect = lower value 0.967 | S. cerevisiae deletion strains, locus YLR371W, strain rom2, stronger effect = lower value 0.961 | S. cerevisiae deletion strains, locus YLR384C, strain iki3, stronger effect = lower value 0.993 | S. cerevisiae deletion strains, locus YLR418C, strain cdc73, stronger effect = lower value 1.03 | S. cerevisiae deletion strains, locus YML016C, strain PPZ1, stronger effect = lower value 0.994 | S. cerevisiae deletion strains, locus YML032C, strain rad52, stronger effect = lower value 1.02 | S. cerevisiae deletion strains, locus YML120C, strain ndi1, stronger effect = lower value 0.992 | S. cerevisiae deletion strains, locus YML124C, strain tub3, stronger effect = lower value 0.99 | S. cerevisiae deletion strains, locus YMR058W, strain fet3, stronger effect = lower value 0.994 | S. cerevisiae deletion strains, locus YMR078C, strain ctf18, stronger effect = lower value 0.972 | S. cerevisiae deletion strains, locus YMR125W, strain sto1, stronger effect = lower value 0.97 | S. cerevisiae deletion strains, locus YMR129W, stronger effect = lower value 0.991 | S. cerevisiae deletion strains, locus YMR205C, strain PFK2, stronger effect = lower value 1.02 | S. cerevisiae deletion strains, locus YMR223W, strain ubp8, stronger effect = lower value 1.01 | S. cerevisiae deletion strains, locus YMR231W, strain pep5, stronger effect = lower value 0.946 | S. cerevisiae deletion strains, locus YMR307W, strain GAS1, stronger effect = lower value 1.1 | S. cerevisiae deletion strains, locus YNL067W, strain RPL9B, stronger effect = lower value 1.01 | S. cerevisiae deletion strains, locus YNL071W, strain lat1, stronger effect = lower value 0.985 | S. cerevisiae deletion strains, locus YNL183C, strain NPR1, stronger effect = lower value 0.969 | S. cerevisiae deletion strains, locus YNL209W, strain ssb2, stronger effect = lower value 0.993 | S. cerevisiae deletion strains, locus YNL233W, strain BNI4, stronger effect = lower value 1.01 | S. cerevisiae deletion strains, locus YNL248C, strain rpa49, stronger effect = lower value 0.993 | S. cerevisiae deletion strains, locus YNL250W, strain rad50, stronger effect = lower value 0.979 | S. cerevisiae deletion strains, locus YNL271C, strain bni1, stronger effect = lower value 0.99 | S. cerevisiae deletion strains, locus YNL298W, strain CLA4, stronger effect = lower value 1.01 | S. cerevisiae deletion strains, locus YNL307C, strain MCK1, stronger effect = lower value 0.985 | S. cerevisiae deletion strains, locus YNL322C, strain KRE1 (second series), stronger effect = lower value 0.962 | S. cerevisiae deletion strains, locus YNL322C, strain KRE1, stronger effect = lower value 0.996 | S. cerevisiae deletion strains, locus YNR049C, strain mso1, stronger effect = lower value 0.988 | S. cerevisiae deletion strains, locus YNR052C, strain pop2, stronger effect = lower value 0.992 | S. cerevisiae deletion strains, locus YOL006C, strain TOP1, stronger effect = lower value 1.08 | S. cerevisiae deletion strains, locus YOL012C, strain htz1 0.761 | S. cerevisiae deletion strains, locus YOL147C, strain pex11, stronger effect = lower value 0.997 | S. cerevisiae deletion strains, locus YOR001W, strain rrp6, stronger effect = lower value 0.951 | S. cerevisiae deletion strains, locus YOR061W, strain CKA2, stronger effect = lower value 0.997 | S. cerevisiae deletion strains, locus YOR069W, strain VPS5, stronger effect = lower value 0.993 | S. cerevisiae deletion strains, locus YOR070C, strain gyp1, stronger effect = lower value 0.999 | S. cerevisiae deletion strains, locus YOR080W, strain dia2, stronger effect = lower value 0.97 | S. cerevisiae deletion strains, locus YOR083W, strain WHI5, stronger effect = lower value 1.02 | S. cerevisiae deletion strains, locus YOR106W, strain vam3, stronger effect = lower value 0.995 | S. cerevisiae deletion strains, locus YOR136W, strain idh2, stronger effect = lower value 0.974 | S. cerevisiae deletion strains, locus YOR144C, strain elg1, stronger effect = lower value 0.993 | S. cerevisiae deletion strains, locus YOR184W, strain ser1, stronger effect = lower value 1.01 | S. cerevisiae deletion strains, locus YOR231W, strain MKK1, stronger effect = lower value 0.987 | S. cerevisiae deletion strains, locus YOR265W, strain rbl2, stronger effect = lower value 0.99 | S. cerevisiae deletion strains, locus YOR270C, strain vph1, stronger effect = lower value 0.974 | S. cerevisiae deletion strains, locus YOR290C, strain snf2, stronger effect = lower value 0.991 | S. cerevisiae deletion strains, locus YOR316C, strain cot1, stronger effect = lower value 0.987 | S. cerevisiae deletion strains, locus YPL051W, strain arl3, stronger effect = lower value 0.984 | S. cerevisiae deletion strains, locus YPL078C, strain atp4, stronger effect = lower value 1 | S. cerevisiae deletion strains, locus YPL106C, strain sse1, stronger effect = lower value 0.996 | S. cerevisiae deletion strains, locus YPL240C, strain hsp82, stronger effect = lower value 0.986 | S. cerevisiae deletion strains, locus YPL241C, strain CIN2, stronger effect = lower value 1 | S. cerevisiae deletion strains, locus YPL256C, strain CLN2, stronger effect = lower value 0.988 | S. cerevisiae deletion strains, locus YPR119W, strain clb2, stronger effect = lower value 0.986 | S. cerevisiae deletion strains, locus YPR141C, strain kar3, stronger effect = lower value 0.985 | S. cerevisiae deletion strains, locus YPR163C, strain tif3, stronger effect = lower value 0.986 | S. cerevisiae deletion strains, locus YPR167C, strain met16, stronger effect = lower value 0.999 | S. cerevisiae deletion strains, strain wtn01, stronger effect = lower value 0.96 | S. cerevisiae strains, strain wild type, stronger effect = lower value 1
